# Compounds with a hit are over-represented: about 4.1% of the library has one in this group of screens.
# hcDAF-12 act = activators of H. contortus DAF-12 nuclear receptor; 370,000 compounds, 1.4% hits; AID 652067; activation, % at 6.8 µM; HEK293 hcDAF-12 lit1-tk-luc reporter, luminescence; 0% DMSO, 100% Δ7-dafachronic acid;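 active means activation above the mean of all tested compounds plus 3 SD, cut at about 5.5% in these data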;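 further: 100% = response to 3 µM Δ7-dafachronic acid high control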
# DAX1 inh-1 = inhibits human nuclear receptor DAX1. HEK293 Gal4-DAX1 luciferase reporter, luminescence. 340,000 compounds, 0.99% hits. inhibition, % at 6.75 µM. P51843;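 active means inhibition above the mean over all tested compounds plus 3 SD, cut at about 4.2% in these data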;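 further: 0% = DAX1-transfected cells with DMSO and 100% = empty-vector control cells with DMSO; inhibition shows as a rise in luminescence from relieved DAX1 repression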
# Target sequence (P51843 207-470 limits assumed): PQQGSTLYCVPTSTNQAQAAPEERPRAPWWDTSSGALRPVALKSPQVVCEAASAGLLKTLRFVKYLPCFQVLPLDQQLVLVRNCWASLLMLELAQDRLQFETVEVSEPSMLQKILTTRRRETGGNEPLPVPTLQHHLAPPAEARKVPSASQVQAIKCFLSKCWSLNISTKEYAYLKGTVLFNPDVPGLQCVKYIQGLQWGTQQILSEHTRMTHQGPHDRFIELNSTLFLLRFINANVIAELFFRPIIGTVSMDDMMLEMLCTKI
# DAX1 inh-2 = blocks DAX1 repression of SF-1 activated StAR promoter; 370,000 compounds, 1.1% hits; HEK293T StAR-luciferase reporter, SF-1/DAX-1 repression relief; inhibition, % at 6.8 µM;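 active means inhibition above the mean over all tested compounds plus 3 SD, cut at about 3.6% in these data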;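 further: 0% = DAX-1 cells with DMSO and 100% = cells lacking DAX-1 with DMSO; higher inhibition means more luminescence from relief of DAX-1 repression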
# ssDAF12 agonist = S. stercoralis DAF-12 activation, primary screen. HEK293 ssDAF-12/GRIP1 lit1-tk-luc reporter, luminescence; % of 3 µM dafachronic acid response. activation, % at 6.8 µM. 370,000 compounds, 1% hits. AID 652126;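 active means activation above the mean over all tested compounds plus 3 SD, cut at about 0.9% in these data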;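 further: 0% = DMSO-only wells and 100% = 3 µM delta7-dafachronic acid wells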
# hgDAF-12 ag = activates the H. glycines DAF-12 receptor ligand-binding domain; 370,000 compounds, 1.8% hits; activation, % at 6.8 µM; HEK293 GAL4-hgDAF12 UAS-luciferase reporter, agonist luminescence; normalized to butyrate control;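 active means activation above a cutoff set at the mean of all screened compounds plus 3 SD, cut at about 10% in these data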;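 further: 0% = DMSO wells and 100% = sodium butyrate wells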
# Active calls of the source: *; x = no result shown.
SMILES,hcDAF-12 act,DAX1 inh-1,DAX1 inh-2,ssDAF12 agonist,hgDAF-12 ag
COC(=O)[C@]12C[C@H](CC(=O)N3CCN(C(=O)c4ccco4)CC3)C(=O)N(Cc3cccc4ccccc34)C1=C[C@H](C(C)C)O[C@@H]2C1CC1,-3.1,x,0.1,-1.5,-2.5
CCOC(=O)Cc1csc(NC(=O)c2ccc(C)o2)n1,-0.7,1.1,-0.3,-1.6,2.1
COc1ccccc1NS(=O)(=O)c1cc(NC(=O)c2ccccc2C)ccc1N1CCOCC1,0.0,-0.2,-1.4,-2.0,-0.2
O=[N+]([O-])c1cccc(S(=O)(=O)Nc2cccc(-c3ccc(N4CCOCC4)nn3)c2)c1,0.1,-0.7,4.4*,-0.2,3.2
COC(=O)c1ccc(C(=O)Nc2ccc(F)cc2)cc1,2.2,1.7,0.3,-1.2,2.2
CCOC(=O)c1ccc2ncc(-c3ccccc3)nc2c1,0.4,2.4,4.3*,-0.8,3.9
O=C(N/N=C\c1cn[nH]c1-c1ccccc1)c1cccs1,1.6,3.6,2.1,0.0,12.5*
CCOC(=O)CC1(Cc2ccccc2)Oc2ccccc2O1,0.7,x,0.4,-0.5,5.2
COC(=O)[C@]12C[C@H](CC(=O)N3CCC(c4ccccc4)CC3)C(=O)N(Cc3ccc(Cl)cc3Cl)C1=C[C@H](COCc1ccccc1)O[C@@H]2C,-1.7,x,-1.5,-0.9,-2.9
O=C(CSc1nc(O)c(C2CCCCC2)c(=O)[nH]1)Nc1ccccc1Cl,-0.9,0.2,0.0,-1.0,1.9
CC(C)C1C(C#N)=C(N)Oc2n[nH]c(-c3ccccc3)c21 (stereo unspecified),-1.3,-0.2,-1.3,-1.4,-1.6
CCOc1ccc(-n2c(COc3ccccc3)nnc2SCC(=O)Nc2ccc3c(c2)OCCO3)cc1,-2.7,x,-0.9,-1.5,-3.3
FC(F)(F)c1ccc(Oc2ccc(Cl)cc2Br)nc1,-0.8,-0.1,0.2,24.8*,-0.5
O=C(NCC1CCCCC1)c1ccc(F)cc1Cl,1.4,7.4*,0.6,-0.2,3.5
Cc1ccnc(NC(=O)c2cccs2)c1,2.2,1.2,1.4,0.1,7.8
CSc1ccc(-c2nnn(Cc3ccc(Br)cc3)n2)cc1,1.1,1.7,-0.8,-0.2,1.8
Cc1ccc2oc(-c3cccc(NC(=S)NC(=O)c4cccs4)c3)nc2c1,2.7,1.1,1.1,-0.7,3.5
COc1ccc(N2CCN(Cc3nc4ccccc4n3C)CC2)cc1,4.5,2.1,-0.6,1.8*,-2.3
O=C(NC1CCCCN(Cc2cccc(C(F)(F)F)c2)C1=O)c1ccc(Cl)cc1 (stereo unspecified),-3.6,x,-2.5,-2.2,-4.0
COc1cccc(N2CCN(CC(=O)NCc3ccccc3C)CC2)c1,0.5,x,-0.6,-1.3,-0.2
Cc1ccc(CSc2nnc(-c3ccc(NS(=O)(=O)c4ccccc4)cc3)o2)cc1,-3.6,-0.4,0.2,1.7*,-0.8
COc1ccc2nc(/C(C#N)=C\c3ccc(C(=O)O)cc3)[nH]c2c1,3.7,0.4,1.9,0.0,12.8*
CCOc1ccc(Nc2nc(-c3cccnc3)cs2)cc1,3.7,6.2*,1.5,0.5,7.7
O=C(Cc1cn(Cc2ccccc2)c2ccccc12)Nc1ccc(Nc2cccnc2)c(Br)c1,-2.8,x,-0.7,-1.6,0.8
CC1(C)CC(=O)N(CC(=O)N2CCN(c3cccc(Cl)c3Cl)CC2)c2ccccc2S1(=O)=O,-3.6,x,-0.6,-1.1,-2.2
SMILES,hcDAF-12 act,DAX1 inh-1,DAX1 inh-2,ssDAF12 agonist,hgDAF-12 ag
CC(=O)Nc1ccc(-c2cn3ccsc3n2)cc1,2.2,0.1,0.6,0.1,11.6*
O=[N+]([O-])c1ccc2nc(N3CCCC3)sc2c1,3.1,1.5,0.4,-0.1,7.4
Cn1c(-c2ccc(F)cc2)cnc1SCC(=O)N1CCCCC1,2.8,0.6,2.1,0.3,12.5*
Cn1c(-c2ccccc2)n[nH]c1=S,-0.8,0.5,-0.5,-1.5,-0.2
O=C(CC1C(=O)OCN1C(=O)OCc1ccccc1)OCC(=O)c1ccccc1 (stereo unspecified),0.3,4.9*,0.1,-0.2,-0.6
C=CCNc1ncnc2c1ncn2[C@H]1CN(Cc2ccc(F)cc2)C[C@@H](CO)O1,0.8,x,0.2,0.3,-4.6
N/C(=N\N=C\c1ccc(Br)o1)c1nonc1N,2.9,6.1*,1.4,-0.3,13.0*
COc1ccc(OCc2cccc(C(=O)Nn3cc([N+](=O)[O-])cn3)c2)cc1,5.3,-3.6,2.5,-0.4,11.4*
Cc1csc(NC(=O)Cn2nc(C)c([N+](=O)[O-])c2C)n1,0.9,2.8,-0.1,2.9*,1.4
COc1ccc(NC(=O)Nc2cc(C)ccc2F)cc1,2.0,1.4,3.9*,-0.2,10.3
C/C(=N\OC(=O)Nc1ccccc1)c1ccc(C)cc1,0.5,5.9*,0.9,-0.9,3.9
O=C(N/N=C/c1ccc(Cl)cc1)c1n[nH]c2c1CCCC2,2.6,-1.4,0.1,0.8,4.2
CCNc1nc(Cl)nc(NCCOc2ccc(C)cc2)n1,-0.5,1.0,0.8,-0.8,-1.4
O=C(c1cc(Cl)cc(Cl)c1)N1CCC(Oc2cccnc2)CC1,-2.1,x,0.8,-1.7,-1.2
CCc1ccc(NC(=O)c2cnc3scc(C)n3c2=O)cc1,5.8*,0.6,2.5,1.2*,9.6
CCOc1ccccc1-c1n[nH]c(=S)o1,6.4*,-1.5,0.1,1.0*,3.2
Cc1cccc(OCC(=O)Nc2nnc(-c3ccco3)s2)c1,0.4,-0.7,0.4,-1.5,-0.6
CCc1ccccc1NC(=O)COc1ccc2c(c1)OCO2,-2.1,2.4,0.1,-1.6,0.8
CN(Cc1cn(Cc2ccccc2)nn1)S(=O)(=O)c1ccccc1Br,-1.7,x,0.0,-1.7,-0.4
COc1ccc(-n2c(SCC(=O)N/N=C(/C)c3cccc(O)c3)nc3ccccc3c2=O)cc1,-3.4,x,-1.9,-1.3,-1.1
CC(C)NC(=O)Nc1cccc2c1O[C@H](CN(C)C(=O)NC1CCCCC1)[C@@H](C)CN([C@H](C)CO)C2=O,-0.7,0.7,0.2,-1.4,-1.0
COc1ccc(/C(O)=C2/C(=O)C(=O)N(c3ccccn3)C2c2ccc(C(C)C)cc2)cc1 (stereo unspecified),4.0,1.5,1.6,0.6,13.2*
Cc1c(/C=C/C(=O)c2cccs2)cnn1C,0.8,1.9,1.4,-0.4,6.3
O=C(Nc1ccccc1Br)c1cc(=O)c2ccccc2o1,1.0,4.2,1.6,0.6,10.9*
COc1cccc(OCc2cc(C(=O)N(C)C3CCOCC3)no2)c1,4.0,0.3,0.0,-0.8,0.7

# Compound activity from PubChem BioAssay.
